# Data reported in PubChem BioAssay.
# The source made the active and inactive calls. Unless noted, how the calls were made is not given here.
# Assays:
# [1] = test system: Wnt5a (protein binding on small-molecule microarray); assay: Wnt5a binders on small-molecule microarray, primary screen, biophysical, 635/667 nm fluorescence (AID 1142); conditions: 635 nm fluorescence, higher = more signal;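 further: fluorescence read at 667 nm with signal to noise per printed feature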
# [2] = cell viability in Huh7 cells, primary screen, cytotoxicity control for HCV replication inhibitor project, CellTiter-Glo luminescence, basal, 48 h (AID 1143); conditions: Huh7 HCV replicon, higher = more signal, called active from +8 up or from −8 down;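 further: Huh7 hepatoma cells carrying a hepatitis C replication reporter with no stimulus; test concentration not given here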
# [3] = P. aeruginosa biofilm formation inhibitors, primary screen, PAO1 strain, BacTiter-Glo luminescence, LB-PBS (AID 1144); conditions: 12 h, higher = more signal
# [4] = CREB reporter modulators without forskolin, primary screen, cell-based, PC12, CRE-LacZ reporter, unstimulated (AID 1145); conditions: no forskolin, luminescence, 4.5 h, higher = more signal, called active from +8 up or from −8 down
# [5] = CREB reporter modulators under forskolin, primary screen, cell-based, PC12, CRE-LacZ reporter, forskolin-stimulated (AID 1146); conditions: luminescence, 4.5 h, higher = more signal, called active from +8 up or from −8 down;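 further: PC12 cells with 6xCRE LacZ reporter stimulated by forskolin 10 µM; beta-galactosidase reporter signal reflecting CREB driven transcription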
# [6] = molecular target: Streptavidin (Streptomyces avidinii) (UniProt P22629); assay: streptavidin binders on small-molecule microarray, primary screen, artefact control for SMM compound annotation, biophysical, 635/667 nm fluorescence (AID 1147); conditions: streptavidin binding, higher = more signal;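 further: signal reflects streptavidin binding to arrayed compounds as a control protein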
# Sequence of Streptavidin (Streptomyces avidinii) (P22629 whole entry, looked up): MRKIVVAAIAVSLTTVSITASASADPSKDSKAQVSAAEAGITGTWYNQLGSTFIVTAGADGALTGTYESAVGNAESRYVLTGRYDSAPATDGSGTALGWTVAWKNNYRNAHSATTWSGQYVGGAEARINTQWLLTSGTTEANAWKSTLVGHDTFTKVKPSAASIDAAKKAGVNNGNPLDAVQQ
# [7] = small-molecule binders of probe aInhba, primary screen, biochemical, small-molecule microarray, 635/667 nm fluorescence (AID 1148); conditions: higher = more signal;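 further: score merges 667nm spot fluorescence with signal-to-noise for antibody binding to printed compounds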
# [8] = molecular target: Torsin-1A (Homo sapiens) (UniProt O14656); assay: torsin A binders from cell lysate, primary screen, small-molecule microarray, wild-type, 635/667 nm (AID 1149); conditions: COS7 hTOR1A-WT lysate, 635 nm fluorescence, higher = more signal
# Sequence of Torsin-1A (Homo sapiens) (O14656 whole entry, looked up): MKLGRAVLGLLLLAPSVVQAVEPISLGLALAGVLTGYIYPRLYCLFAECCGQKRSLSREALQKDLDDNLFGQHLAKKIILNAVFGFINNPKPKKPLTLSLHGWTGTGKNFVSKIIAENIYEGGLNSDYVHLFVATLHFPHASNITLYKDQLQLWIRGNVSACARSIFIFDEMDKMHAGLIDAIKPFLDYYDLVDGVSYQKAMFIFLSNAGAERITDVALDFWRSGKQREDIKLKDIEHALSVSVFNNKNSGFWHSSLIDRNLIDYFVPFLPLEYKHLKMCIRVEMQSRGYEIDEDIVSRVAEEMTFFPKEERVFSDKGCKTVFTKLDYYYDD
# [9] = molecular target: Torsin-1A (Homo sapiens) (UniProt O14656); assay: small-molecule binders of mutant TOR1A in lysate, primary screen, cell lysate, small-molecule microarray, COS7 lysate, 635/667 nm fluorescence (AID 1150); conditions: COS7 hTOR1A mutant lysate, 635 nm fluorescence, higher = more signal;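 further: score pools 667 nm emission and signal to noise measuring lysate protein binding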
# [10] = test system: Sonic hedgehog protein (Shh); assay: small-molecule binders of Shh protein, primary screen, biochemical, small-molecule microarray, 635/667 nm fluorescence (AID 1151); conditions: small-molecule microarray binding, 635 nm fluorescence; higher = more signal;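 further: Shh protein binding to compounds spotted on small-molecule microarray slides; score combines spot fluorescence intensity with signal-to-noise across triplicate slides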
# [11] = E. coli DRC41 culture turbidity changes, primary screen, E. coli filamentation inducer project, strain DRC41, OD650, 48 h (AID 1152);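 further: E. coli MC1000 strain DRC41 lacking acrAB efflux pump and sulA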; conditions: E. coli DRC41 (acrAB sulA), higher = more signal, called active from +8 up or from −8 down
# [12] = small-molecule binders of probe aLefty1, primary screen, biochemical, small-molecule microarray, 635/667 nm fluorescence (AID 1153); conditions: higher = more signal;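 further: score merges spot fluorescence with signal-to-noise ratio from the scanned slide images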
# [13] = PSAC antagonists in infected red cells, primary screen, cell-based, P. falciparum Indochina, OD700, 1 h (AID 1154); conditions: P. falciparum Indochina infected RBC osmotic lysis, higher = more signal, called active from +8 up or from −8 down
# [14] = PSAC antagonists in infected red cells, primary screen, cell-based, P. falciparum Indochina, OD700, 2 h (AID 1155);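 further: lysis reports solute entry through the parasite surface anion channel PSAC; channel blockers reduce lysis of infected cells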; conditions: P. falciparum Indochina infected erythrocytes, osmotic lysis OD700; higher = more signal, called active from +8 up or from −8 down
# [15] = osmotic lysis modulators in infected erythrocytes, primary screen, PSAC antagonist project, cell-based, P. falciparum Indochina, OD700, 3 h (AID 1156); conditions: higher = more signal, called active from +8 up or from −8 down
# [16] = PSAC antagonists in infected red cells, primary screen, cell-based, P. falciparum Indochina, OD700, 18 h (AID 1157); conditions: P. falciparum Indochina infected erythrocytes, osmotic lysis OD700, 18 h; higher = more signal, called active from +8 up or from −8 down
# [17] = modulators of S6 phosphorylation in cells, primary screen, cell-based, A549, cytoblot, luminescence, serum-stimulated (AID 1158); conditions: A549 phospho-S6 cytoblot, 5 h, higher = more signal;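 further: serum-stimulated A549 lung adenocarcinoma cells; signal is phosphorylated S6 detected by cytoblot immunostaining with HRP secondary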
# [18] = molecular target: NADPH oxidase 2 (Homo sapiens) (UniProt P04839); assay: NOX2-dependent H2O2 signal modulators, primary screen, NOX inhibitor project, cell-based, HEK293-NOX2, PMA-stimulated, Amplex Red fluorescence (AID 1159); conditions: 45 min, higher = more signal, called active from +8 up or from −8 down; further: test concentration not given here
# Sequence of NADPH oxidase 2 (Homo sapiens) (P04839 whole entry, looked up): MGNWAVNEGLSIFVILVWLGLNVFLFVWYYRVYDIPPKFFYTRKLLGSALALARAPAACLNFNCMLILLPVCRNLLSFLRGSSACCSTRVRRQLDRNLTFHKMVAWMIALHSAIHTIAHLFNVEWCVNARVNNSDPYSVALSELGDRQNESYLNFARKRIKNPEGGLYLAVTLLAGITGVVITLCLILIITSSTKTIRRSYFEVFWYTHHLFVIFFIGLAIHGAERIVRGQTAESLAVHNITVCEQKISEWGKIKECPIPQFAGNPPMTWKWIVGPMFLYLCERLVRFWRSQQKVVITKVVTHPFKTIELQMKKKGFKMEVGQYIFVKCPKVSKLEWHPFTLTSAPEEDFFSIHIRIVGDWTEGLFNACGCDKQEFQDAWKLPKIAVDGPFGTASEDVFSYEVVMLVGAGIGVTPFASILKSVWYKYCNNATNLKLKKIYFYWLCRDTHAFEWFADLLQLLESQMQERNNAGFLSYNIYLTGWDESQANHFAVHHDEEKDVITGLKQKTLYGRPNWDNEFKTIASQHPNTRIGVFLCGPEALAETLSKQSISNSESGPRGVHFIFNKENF
# [19] = molecular target: NADPH oxidase 4 (Homo sapiens) (UniProt Q9NPH5); assay: NOX4-dependent H2O2 signal modulators, primary screen, NOX inhibitor project, cell-based, HEK293-NOX4, tetracycline-induced, Amplex Red fluorescence (AID 1160); conditions: 45 min, higher = more signal, called active from +8 up or from −8 down
# Sequence of NADPH oxidase 4 (Homo sapiens) (Q9NPH5 whole entry, looked up): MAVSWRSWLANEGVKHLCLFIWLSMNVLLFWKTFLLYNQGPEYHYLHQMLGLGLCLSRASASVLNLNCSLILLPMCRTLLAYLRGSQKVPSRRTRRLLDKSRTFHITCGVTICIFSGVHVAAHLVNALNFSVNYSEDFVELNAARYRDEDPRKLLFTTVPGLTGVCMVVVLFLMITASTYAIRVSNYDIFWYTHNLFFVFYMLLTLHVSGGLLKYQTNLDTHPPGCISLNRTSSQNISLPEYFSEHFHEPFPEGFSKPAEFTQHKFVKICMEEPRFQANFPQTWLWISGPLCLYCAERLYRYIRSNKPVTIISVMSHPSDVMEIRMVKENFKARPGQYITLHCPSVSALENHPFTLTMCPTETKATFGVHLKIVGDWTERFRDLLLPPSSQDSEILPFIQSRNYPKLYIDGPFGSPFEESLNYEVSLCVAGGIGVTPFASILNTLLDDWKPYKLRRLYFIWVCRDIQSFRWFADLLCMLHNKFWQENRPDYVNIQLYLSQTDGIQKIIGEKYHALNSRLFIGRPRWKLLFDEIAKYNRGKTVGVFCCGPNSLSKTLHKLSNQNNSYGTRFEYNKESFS
# [20] = molecular target: NADPH oxidase 5 (Homo sapiens) (UniProt Q96PH1); assay: NOX5-dependent H2O2 signal modulators, primary screen, NOX inhibitor project, cell-based, HEK293-NOX5, Amplex Red fluorescence (AID 1161); conditions: HEK293-NOX5, ionomycin, 45 min, higher = more signal
# Sequence of NADPH oxidase 5 (Homo sapiens) (Q96PH1 whole entry, looked up): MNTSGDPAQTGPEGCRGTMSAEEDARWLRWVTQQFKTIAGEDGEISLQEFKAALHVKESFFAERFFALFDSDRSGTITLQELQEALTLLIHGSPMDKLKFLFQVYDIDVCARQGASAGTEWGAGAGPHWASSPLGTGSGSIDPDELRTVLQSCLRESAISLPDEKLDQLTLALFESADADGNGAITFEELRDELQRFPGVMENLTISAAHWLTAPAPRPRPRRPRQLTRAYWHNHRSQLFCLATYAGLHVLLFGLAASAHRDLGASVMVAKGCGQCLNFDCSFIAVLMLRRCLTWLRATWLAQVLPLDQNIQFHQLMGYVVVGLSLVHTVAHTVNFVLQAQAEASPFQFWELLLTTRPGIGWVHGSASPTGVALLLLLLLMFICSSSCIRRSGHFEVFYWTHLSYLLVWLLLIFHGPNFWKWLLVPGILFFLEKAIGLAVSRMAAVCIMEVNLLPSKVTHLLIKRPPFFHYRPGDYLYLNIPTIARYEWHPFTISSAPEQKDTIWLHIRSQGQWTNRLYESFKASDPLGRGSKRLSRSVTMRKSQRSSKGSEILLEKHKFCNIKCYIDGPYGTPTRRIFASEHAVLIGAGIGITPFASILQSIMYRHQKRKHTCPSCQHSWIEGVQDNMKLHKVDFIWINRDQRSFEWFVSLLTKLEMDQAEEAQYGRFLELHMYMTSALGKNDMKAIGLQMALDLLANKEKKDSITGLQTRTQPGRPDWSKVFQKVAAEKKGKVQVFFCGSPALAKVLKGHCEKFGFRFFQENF
Compound,composite z-score [1],z-score [2],z-score [3],z-score [4],z-score [5],composite z-score [6],composite z-score [7],composite z-score [8],composite z-score [9],composite z-score [10],z-score [11],composite z-score [12],z-score [13],z-score [14],z-score [15],z-score [16],z-score [17],z-score [18],z-score [19],z-score [20]
CCCCCCC#C[Si](O[C@H](c1ccccc1)c1cn(Cc2cccc(Cl)c2)nn1)(C(C)C)C(C)C,-0.14,-0.736 (inactive),-0.628 (inactive),-1.12 (inactive),-0.687 (inactive),0.967,0.0367,0.317,0.213,0.179,1.9 (inactive),-0.142,0.876 (inactive),0.886 (inactive),0.0206 (inactive),0.162 (inactive),0.635,-0.706 (inactive),-0.705 (inactive),-0.576
COC(=O)[C@@]1(Cc2ccc(OC)cc2)[C@H]2c3cc(C(=O)N4CCCC4)n(CCF)c3C[C@H]2CN1C(=O)c1ccccc1,2.55,-2.46 (inactive),-0.129 (inactive),0.972 (inactive),0.325 (inactive),1.5,2.05,-0.0089,0.619,-0.801,-1.28 (inactive),2.49,10.4 (active),1.42 (inactive),2.39 (inactive),1.13 (inactive),0.181,-0.201 (inactive),-2.52 (inactive),-3.65
CC(C)N1CC=CC23O[C@@H]4C=CCOC(=O)[C@@H]4[C@H]2C(=O)N(CCCCCCO)[C@@H]3C1=O (stereo not given in full),-0.301,-0.0015 (inactive),-0.839 (inactive),-0.627 (inactive),-0.421 (inactive),-0.665,-0.097,-2.54,-0.976,1.08,0.864 (inactive),-0.184,0.855 (inactive),0.619 (inactive),0.343 (inactive),0.65 (inactive),-0.0596,0.936 (inactive),-0.482 (inactive),1.26
COc1ccc([Si](C)(C)[C@H]2[C@H](CCn3cc(CCO)nn3)O[C@@]3(C(=O)N(Cc4cccc(N5C(=O)c6cccc7cccc5c67)c4)c4ccccc43)[C@@H]2C)cc1,0.16,-7.3 (inactive),-1.11 (inactive),11 (active),-1.3 (inactive),0.99,-0.018,1.33,1.22,1.37,0.652 (inactive),0.466,5.3 (inactive),2.43 (inactive),1.32 (inactive),1.36 (inactive),0.615,0.782 (inactive),1.74 (inactive),2.97
Cc1ccc(F)cc1S(=O)(=O)N[C@@H]1CCN(C(=O)c2ccc(OC(C)C)cc2)C1,0.336,-0.798 (inactive),0.595 (inactive),2.66 (inactive),-0.906 (inactive),0.224,0.143,0.0677,0.196,0.975,0.295 (inactive),-0.0973,2.54 (inactive),1.02 (inactive),0.79 (inactive),0.427 (inactive),-0.102,-0.471 (inactive),-0.0285 (inactive),-0.257
COc1cc2c(cc1OC)CN(C(=O)[C@@H]1[C@H]3C(=O)O[C@H](c4ccccc4)[C@H](c4ccccc4)N3[C@H](c3ccc(O)cc3)[C@@]13C(=O)Nc1ccc(C#CCNC(N)=O)cc13)CC2,0.147,0.311 (inactive),0.347 (inactive),0.182 (inactive),0.445 (inactive),0.239,-0.101,-0.0899,-0.0351,0.946,0.108 (inactive),0.231,1.1 (inactive),0.218 (inactive),-0.83 (inactive),-0.0717 (inactive),-0.419,0.842 (inactive),0.157 (inactive),0.432
COCC(=C=CC[C@@H](O)c1ccccc1OCCO)C[C@@H](O)c1ccccn1,0.088,-0.202 (inactive),1.2 (inactive),1.99 (inactive),-0.465 (inactive),-0.0795,0.0737,0.162,0.679,1.89,-0.197 (inactive),0.235,8.59 (active),0.801 (inactive),0.502 (inactive),0.577 (inactive),-0.456,-0.459 (inactive),-1.04 (inactive),-1.31
COc1ccc(C#Cc2ccc3c(c2)[C@]2(C(=O)N3)[C@H](C(N)=O)[C@H]3C(=O)O[C@H](c4ccccc4)[C@H](c4ccccc4)N3[C@@H]2c2ccc(O)cc2)cc1,0.138,-4.69 (inactive),-0.755 (inactive),-0.465 (inactive),-0.332 (inactive),0.214,-0.128,0.369,1.03,0.794,-0.203 (inactive),-0.131,3.46 (inactive),1.63 (inactive),0.0128 (inactive),1.23 (inactive),0.0535,0.945 (inactive),0.346 (inactive),-1.04
COC(=O)[C@@]1(Cc2ccccc2)[C@H]2c3cc(C(=O)N4CCCC4)n(CCO)c3C[C@H]2CN1C(=O)c1ccccc1,1.42,-1.08 (inactive),0.0984 (inactive),-0.189 (inactive),0.0581 (inactive),1.97,1.4,3.21,3.41,-1.01,-0.258 (inactive),1.89,0.0574 (inactive),-0.644 (inactive),-0.513 (inactive),-1.61 (inactive),1.33,0.661 (inactive),-0.517 (inactive),-2.49
CC(C)(C)OC(=O)CC[C@]1(C(=O)N2CCCCC2)N=C(c2ccc(OCCCO)cc2)O[C@H]1c1ccccc1CN=[N+]=[N-],1.13,-3.42 (inactive),-0.596 (inactive),0.927 (inactive),-0.707 (inactive),0.835,0.927,0.635,1.17,0.251,2.54 (inactive),1.66,21.9 (active),4.95 (inactive),0.768 (inactive),0.158 (inactive),1.89,-0.683 (inactive),1.56 (inactive),0.95
COCCOC(=O)N1C(=O)[C@@]2(c3cc(C#CCCO)ccc31)[C@H](c1ccc(OCCO)cc1)N1[C@H](c3ccccc3)[C@H](c3ccccc3)OC(=O)[C@H]1[C@@H]2C(=O)N1CCc2cc(OC)c(OC)cc2C1,0.359,-0.415 (inactive),-0.66 (inactive),-0.231 (inactive),-0.196 (inactive),0.402,0.153,0.637,0.748,1.37,0.526 (inactive),0.777,3.2 (inactive),1.67 (inactive),0.226 (inactive),1.1 (inactive),-0.354,0.898 (inactive),1.01 (inactive),1.23
COC(=O)[C@@]1(Cc2ccc(F)cc2)[C@@H]2[C@@H](CC(=O)[C@H]2CC(=O)C(=O)N2CCCC2)CN1C(=O)c1ccccc1,0.603,-2.93 (inactive),0.925 (inactive),0.766 (inactive),0.526 (inactive),1.48,1.4,0.0262,0.666,-0.695,-1.75 (inactive),1.33,1.76 (inactive),0.367 (inactive),0.747 (inactive),0.935 (inactive),-0.502,0.67 (inactive),0.478 (inactive),1.28
COC(=O)C(CC#Cc1ccc2c(c1)[C@]1(C(=O)N2)[C@H](c2ccc(O)cc2)N2[C@H](c3ccccc3)[C@H](c3ccccc3)OC(=O)[C@H]2[C@@H]1C(=O)O)C(=O)OC,-0.198,-0.627 (inactive),-0.191 (inactive),0.389 (inactive),0.416 (inactive),-0.0974,-0.212,-0.295,0.168,0.262,-1.42 (inactive),0.0315,0.489 (inactive),-0.18 (inactive),-0.258 (inactive),-0.367 (inactive),-0.351,1.42 (inactive),0.0467 (inactive),1.29
CC(C)[Si](C#C[Si](C(C)C)(C(C)C)C(C)C)(O[C@H](C)c1cn(Cc2cccc(Cl)c2)nn1)C(C)C,-0.0078,-0.219 (inactive),-1.25 (inactive),-0.71 (inactive),-0.399 (inactive),0.534,-0.101,0.781,0.262,0.632,2.58 (inactive),-0.195,1.23 (inactive),0.881 (inactive),-0.125 (inactive),0.702 (inactive),0.712,0.501 (inactive),0.312 (inactive),-0.162
CC(C)C[C@@H]1NC(=O)[C@@H]2C[C@H](C(=O)NCc3ccc(F)cc3)[C@H](c3ccc(O)cc3)N2C1=O,0.187,-0.393 (inactive),-0.0526 (inactive),-0.26 (inactive),-0.101 (inactive),-0.419,-0.118,0.483,0.44,1.46,0.227 (inactive),-0.0559,1.46 (inactive),0.328 (inactive),-1.64 (inactive),0.424 (inactive),0.0668,0.468 (inactive),-0.106 (inactive),1.18
[N-]=[N+]=Nc1ccccc1C[C@]1(C(=O)NCCN2CCOCC2)N=C(c2ccc(OCCCO)cc2)O[C@H]1c1ccccc1N=[N+]=[N-],0.682,-3.68 (inactive),-0.933 (inactive),0.573 (inactive),-1.29 (inactive),0.678,0.726,0.818,0.954,0.926,1.11 (inactive),0.628,27.7 (active),23.2 (active),1.35 (inactive),4.41 (inactive),1.75,-2.69 (inactive),0.686 (inactive),-1.15
